# Test results taken from PubChem BioAssay (NCATS).
# Inconclusive results are not listed. The list shows a part of the results. Active and inactive are the calls of the source. Unless noted, calls come from the whole dose curve; as a rule, active = well fitted curve in the direction sought with a large enough effect; inconclusive = small, poorly fitted or top-dose-only effect, or another doubt; inactive = no such curve, though single readings can be large; an effect the other way counts as inactive or inconclusive.
# Key:
# [1] = qHTS profiling for inhibitors of Plasmodium falciparum (3D7) proliferation (AID 743322; call rule not given here;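 note: infected erythrocytes exposed to compound for 72 h before lysis; 100% = DMSO vehicle wells and 0% = 0.29 µM artemisinin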); conditions: P. falciparum 3D7 proliferation; at 28.7 µM (top of the series)
# How it was run: (§1)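 Erythrocytes infected with P. falciparum (0.3% parasitemia, 2.5% hematocrit) incubated with compounds 72 h at 37 C, 5% CO2. Lysis with saponin/Triton buffer containing SYBR Green I, overnight at room temperature in the dark; DNA fluorescence (485/535 nm) normalised to 0.29 uM artemisinin and DMSO.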
# [2] = qHTS profiling for inhibitors of Plasmodium falciparum (DD2) proliferation (AID 743323; call rule not given here); conditions: lower = more inhibition; at 28.7 µM (top of the series)
# How it was run: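 1536-well qHTS; infected RBCs 0.3% parasitemia/2.5% Hct final; cpd 72 h 37 C 5% CO2; lysis buffer + SYBR Green I, o/n RT dark; FI 485/535; norm. to 0.29 uM artemisinin and DMSO, plate-stack corrected.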
# [3] = qHTS profiling for inhibitors of Plasmodium falciparum (HB3) proliferation (AID 743324); conditions: Plasmodium falciparum HB3 blood-stage proliferation; at 28.7 µM (top of the series);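 note: 100% = DMSO vehicle wells and 0% = artemisinin-treated control wells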
# How it was run: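 P. falciparum HB3 grown in erythrocytes (0.3% parasitemia, 2.5% hematocrit final) with compound for 72 h at 37 C, 5% CO2. Parasite DNA detected by SYBR Green after saponin/triton lysis overnight; normalized to 0.29 uM artemisinin and DMSO.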
# [4] = qHTS Assay for Identifying Gametocytocidal Compounds (AID 743244);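 note: % is set by controls: 0 for no effect and ±100 for the full control effect; actives lower the fluorescent signal which means gametocytes are killed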; conditions: P. falciparum 3D7 stage III-V gametocytes, alamarBlue, 72 h; stronger effect = lower value
# How it was run: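 Stage III-V P. falciparum 3D7 gametocytes, 20,000 per well, were exposed to compounds for 72 h at 37C, 5% CO2. AlamarBlue was then added for 24 h and viability was read as fluorescence at Ex 525/Em 598 nm.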
# [5] = target: RecQ-like DNA helicase BLM (Homo sapiens) (UniProt P54132); assay: qHTS for Inhibitors of WRN Helicase: BLM Helicase Counterscreen for WRN Inhibitors (AID 720503); conditions: Recombinant BLM helicase DNA unwinding, red fluorescence; series mostly up to 57.1 µM; note: potency is the fitted concentration of half-maximal effect; nearly all actives have a fitted effect of over 60% in size
# How it was run: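 1 nM BLM, Tris pH 8.0/NaCl/MgCl2/DTT/Tween-20; cpd preinc 15 min RT; start w/ 100 nM DNA + 2 mM ATP final; fluorescence (ex 525/em 598) two reads 15 min apart; normalized to enzyme-free and DMSO controls.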
# [6] = qHTS profiling of the MIPE4 collection as inhibitors of Plasmodium falciparum (3D7) proliferation (AID 743344; call rule not given here;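 note: scaled between DMSO vehicle wells and 0.29 µM artemisinin as full inhibition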); conditions: P. falciparum 3D7 in erythrocytes, SYBR Green DNA fluorescence, 72 h; at 28.5 µM (top of the series)
# How it was run: as §1
# [7] = qHTS profiling of the MIPE4 collection as inhibitors of Plasmodium falciparum (DD2) proliferation (AID 743345; call rule not given here); conditions: P. falciparum Dd2 in erythrocytes, SYBR Green DNA, 72 h; at 28.5 µM (top of the series)
# How it was run: as §1
# [8] = qHTS profiling of the MIPE4 collection as inhibitors of Plasmodium falciparum (DD2) proliferation (Rep 2) (AID 743346; call rule not given here); conditions: P. falciparum Dd2 in erythrocytes, SYBR Green DNA, 72 h; at 28.5 µM (top of the series)
# How it was run: as §1
# [9] = qHTS profiling of the MIPE4 collection as inhibitors of Plasmodium falciparum (HB3) proliferation (AID 743347; call rule not given here;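 note: plate controls were DMSO vehicle wells for no effect and artemisinin wells for full effect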); conditions: P. falciparum HB3 in erythrocytes, SYBR Green DNA, 72 h; at 28.5 µM (top of the series)
# How it was run: as §1
# RecQ-like DNA helicase BLM (Homo sapiens), sequence (P54132 whole entry, looked up): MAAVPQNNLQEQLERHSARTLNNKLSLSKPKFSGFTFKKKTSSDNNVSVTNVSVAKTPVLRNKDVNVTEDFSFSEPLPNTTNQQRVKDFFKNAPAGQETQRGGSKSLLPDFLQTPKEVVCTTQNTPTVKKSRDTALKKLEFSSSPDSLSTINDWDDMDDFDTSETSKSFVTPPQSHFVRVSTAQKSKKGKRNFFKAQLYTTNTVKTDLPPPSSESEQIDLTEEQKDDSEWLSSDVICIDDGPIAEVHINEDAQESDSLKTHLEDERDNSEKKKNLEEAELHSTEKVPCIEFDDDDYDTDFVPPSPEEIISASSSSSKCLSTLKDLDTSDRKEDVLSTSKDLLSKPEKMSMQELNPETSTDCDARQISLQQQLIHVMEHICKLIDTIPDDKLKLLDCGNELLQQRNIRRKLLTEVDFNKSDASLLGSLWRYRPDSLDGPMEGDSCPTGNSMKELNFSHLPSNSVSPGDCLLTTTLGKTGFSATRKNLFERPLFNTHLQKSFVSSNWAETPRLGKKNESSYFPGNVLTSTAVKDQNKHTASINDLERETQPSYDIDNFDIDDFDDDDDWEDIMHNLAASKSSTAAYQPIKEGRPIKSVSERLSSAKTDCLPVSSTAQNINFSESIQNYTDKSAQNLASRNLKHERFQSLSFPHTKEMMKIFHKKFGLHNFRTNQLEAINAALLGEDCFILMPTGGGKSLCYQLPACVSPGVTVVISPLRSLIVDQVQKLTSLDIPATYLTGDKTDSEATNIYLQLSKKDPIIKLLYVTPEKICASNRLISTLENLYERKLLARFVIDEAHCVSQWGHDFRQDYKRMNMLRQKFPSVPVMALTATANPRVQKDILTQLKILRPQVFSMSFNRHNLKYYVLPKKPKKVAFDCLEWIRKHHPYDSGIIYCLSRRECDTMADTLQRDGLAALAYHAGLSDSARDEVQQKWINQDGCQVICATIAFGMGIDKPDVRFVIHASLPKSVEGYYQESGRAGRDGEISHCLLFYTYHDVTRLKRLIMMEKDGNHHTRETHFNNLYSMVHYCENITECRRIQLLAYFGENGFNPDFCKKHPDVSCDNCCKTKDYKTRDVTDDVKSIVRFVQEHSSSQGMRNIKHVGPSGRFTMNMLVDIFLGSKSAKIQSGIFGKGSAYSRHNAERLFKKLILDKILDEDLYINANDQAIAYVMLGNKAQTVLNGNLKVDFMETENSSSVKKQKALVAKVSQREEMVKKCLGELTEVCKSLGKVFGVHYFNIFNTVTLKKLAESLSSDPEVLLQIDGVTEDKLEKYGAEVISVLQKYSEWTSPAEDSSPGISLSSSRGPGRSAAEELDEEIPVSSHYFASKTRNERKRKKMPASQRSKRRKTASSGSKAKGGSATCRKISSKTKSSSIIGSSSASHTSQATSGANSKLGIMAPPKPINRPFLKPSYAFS
structure (smiles),measurement,setting,value
O=C([C@H](Cc1ccc(O[S+](=O)([O-])c2ccccn2)cc1)N[S+](=O)([O-])c1cccc2cnccc12)N1CCN(c2ccccc2)CC1,remaining parasite growth % (stronger effect = lower value),[1],-0.962%
same,"activity, percent of control",[2],2.47%
same,"remaining proliferation (% of control), lower = more inhibition",[3],0.0492%
CCCCC(F)(F)[C@@]1(O)CC[C@H]2[C@@H](CC(=O)[C@@H]2CCCCCCC(=O)O)O1,max response,[4],2.98% (inactive)
O=C([C@H](Cc1ccc(O[S+](=O)([O-])c2ccccn2)cc1)N[S+](=O)([O-])c1cccnc1)N1CCN(c2ccccc2)CC1,remaining parasite growth % (stronger effect = lower value),[1],17.8%
same,"activity, percent of control",[2],17.9%
same,"remaining proliferation (% of control), lower = more inhibition",[3],2.38%
O=C([C@@H](Cc1ccc(O[S+](=O)([O-])c2ccccn2)cc1)N[S+](=O)([O-])c1cccc2cccnc12)N1CCN(c2ccccc2)CC1,remaining parasite growth % (stronger effect = lower value),[1],-0.32%
same,"activity, percent of control",[2],1.5%
same,"remaining proliferation (% of control), lower = more inhibition",[3],0.71%
COC(=O)[C@H](Cc1ccc(O[S+](=O)([O-])c2cccc3cnccc23)cc1)N[S+](=O)([O-])c1ccc2cnccc2c1,remaining parasite growth % (stronger effect = lower value),[1],13.9%
same,"activity, percent of control",[2],29.2%
same,"remaining proliferation (% of control), lower = more inhibition",[3],6.01%
CS(=O)(=O)c1ccc(-c2cnc(N)c(-c3ccc(C(F)(F)F)nc3)c2)cc1,remaining parasite growth % (stronger effect = lower value),[1],2.16%
same,"activity, percent of control",[2],8.27%
same,"remaining proliferation (% of control), lower = more inhibition",[3],4.13%
O=C([C@H](Cc1ccc(O[S+](=O)([O-])c2cccc3cccnc23)cc1)N[S+](=O)([O-])c1cccc2cnccc12)N1CCN(c2ccccc2)CC1,remaining parasite growth % (stronger effect = lower value),[1],-0.402%
same,"activity, percent of control",[2],1.4%
same,"remaining proliferation (% of control), lower = more inhibition",[3],0.212%
O=C([C@@H](Cc1ccc(O[S+](=O)([O-])c2cccc3cccnc23)cc1)N[S+](=O)([O-])c1cccc2cccnc12)N1CCN(c2ccccc2)CC1,remaining parasite growth % (stronger effect = lower value),[1],0.884%
same,"activity, percent of control",[2],3.45%
same,"remaining proliferation (% of control), lower = more inhibition",[3],1.75%
C/C=C/C1=C(C(=O)O)N2C(=O)[C@@H](NC(=O)[C@H](N)c3ccc(O)cc3)[C@H]2SC1,max response,[4],9.08% (inactive)
O=C([C@H](Cc1ccc(O[S+](=O)([O-])c2cccc3cccnc23)cc1)N[S+](=O)([O-])c1ccccn1)N1CCN(c2ccccc2)CC1,remaining parasite growth % (stronger effect = lower value),[1],-1.21%
same,"activity, percent of control",[2],2.43%
same,"remaining proliferation (% of control), lower = more inhibition",[3],-0.011%
O=C1C(=O)c2ccccc2C(O)=C1C1CCCCC1,remaining parasite growth % (stronger effect = lower value),[1],3.7%
same,"activity, percent of control",[2],4.15%
same,"remaining proliferation (% of control), lower = more inhibition",[3],3.28%
CC(C)(C)OC(=O)N[C@@H](Cc1ccc(O[S+](=O)([O-])c2ccccn2)cc1)C(=O)N1CCN(c2ccccc2)CC1,remaining parasite growth % (stronger effect = lower value),[1],5.22%
same,"activity, percent of control",[2],11.4%
same,"remaining proliferation (% of control), lower = more inhibition",[3],2.38%
C=C1C(=C/C=C2\CCC[C@]3(C)[C@@H]([C@H](C)CCCC(C)C)CC[C@@H]23)C[C@@H](O)C[C@@H]1O,max response,[4],-2.16% (inactive)
O=C([C@H](Cc1ccc(O[S+](=O)([O-])c2cccnc2)cc1)N[S+](=O)([O-])c1ccccn1)N1CCN(c2ccccc2)CC1,remaining parasite growth % (stronger effect = lower value),[1],6.76%
same,"activity, percent of control",[2],12.3%
same,"remaining proliferation (% of control), lower = more inhibition",[3],2.47%
O=C([C@H](Cc1ccc(O[S+](=O)([O-])c2cccnc2)cc1)N[S+](=O)([O-])c1cccnc1)N1CCN(c2ccccc2)CC1,remaining parasite growth % (stronger effect = lower value),[1],15.8%
same,"activity, percent of control",[2],16.7%
same,"remaining proliferation (% of control), lower = more inhibition",[3],3.22%
CN(C)c1cc(NC(=O)CNC(C)(C)C)c(O)c2c1C[C@H]1C[C@H]3[C@H](N(C)C)C(=O)C(C(N)=O)=C(O)[C@@]3(O)C(=O)C1=C2O,max response,[4],7.63% (inactive)
CO[C@@]12[C@H](COC(N)=O)C3=C(C(=O)C(C)=C(N)C3=O)N1C[C@H]1N[C@H]12,remaining parasite growth % (stronger effect = lower value),[1],-0.57%
same,"activity, percent of control",[2],0.869%
same,"remaining proliferation (% of control), lower = more inhibition",[3],-0.956%
O=C([C@H](Cc1ccc(OS(=O)(=O)c2ccccn2)cc1)NS(=O)(=O)c1ccccn1)N1CCN(c2ccccc2)CC1,remaining parasite growth % (stronger effect = lower value),[1],49.4%
same,"activity, percent of control",[2],24.7%
same,"remaining proliferation (% of control), lower = more inhibition",[3],18.6%
COc1ccc(Cl)cc1-c1cc(C(=O)Nc2cc(OC)c(OC)c(OC)c2)[nH]n1,Potency,[5],27.1 µM (active)
O=C1CCC(C2=C(O)c3ccccc3C(=O)C2=O)CC1,remaining parasite growth % (stronger effect = lower value),[1],7.05%
same,"activity, percent of control",[2],6.83%
same,"remaining proliferation (% of control), lower = more inhibition",[3],5.38%
N[C@H]1CN(c2c(F)cc3c(=O)c(C(=O)O)cn(C4C[C@H]4F)c3c2Cl)CC12CC2 (stereo not given in full),max response,[4],-6.9% (inactive)
CC[C@]1(O)CC2CN(CCc3c([nH]c4ccccc34)[C@@](C(=O)OC)(c3cc4c(cc3OC)N(C)[C@H]3[C@@](O)(C(N)=O)[C@H](O)[C@]5(CC)C=CCN6CC[C@]43[C@@H]65)C2)C1 (stereo not given in full),max response,[4],-7.92% (inactive)
CC(O)[C@@H]1NC(=O)[C@H](CCCCN)NC(=O)[C@@H](Cc2c[nH]c3ccccc23)NC(=O)[C@H](Cc2ccccc2)NC(=O)[C@@H](NC(=O)[C@H](N)Cc2ccccc2)CSSC[C@@H](C(=O)N[C@H](CO)[C@@H](C)O)NC1=O (stereo not given in full),max response,[4],-8.72% (inactive)
O=CN(O)CCCP(=O)(O)O,remaining parasite growth % (stronger effect = lower value),[1],11.2%
same,"activity, percent of control",[2],11.8%
same,"remaining proliferation (% of control), lower = more inhibition",[3],14.2%
same,"parasite growth, % of DMSO control",[6],14.4%
same,"parasite growth remaining, % of DMSO control (lower = more inhibition)",[7],19.9%
same,"parasite growth, % of control (lower = inhibition)",[8],17.4%
same,"growth, % of control",[9],9.42%
NC[C@@H]1O[C@H](O[C@H]2[C@@H](O)[C@H](O[C@@H]3[C@@H](O)[C@H](N)C[C@H](N)[C@H]3O[C@H]3O[C@H](CN)[C@@H](O)[C@H](O)[C@H]3N)O[C@@H]2CO)[C@H](N)[C@@H](O)[C@@H]1O,max response,[4],-12% (inactive)
N[C@@H](Cc1ccc(OS(=O)(=O)c2ccccn2)cc1)C(=O)N1CCN(c2ccccc2)CC1,remaining parasite growth % (stronger effect = lower value),[1],98.8%
same,"activity, percent of control",[2],43.6%
same,"remaining proliferation (% of control), lower = more inhibition",[3],67%
O=C([C@H](Cc1ccc(O[S+](=O)([O-])c2cccc3cnccc23)cc1)N[S+](=O)([O-])c1cccnc1)N1CCN(c2ccccc2)CC1,remaining parasite growth % (stronger effect = lower value),[1],-1.25%
same,"activity, percent of control",[2],0.979%
same,"remaining proliferation (% of control), lower = more inhibition",[3],-0.812%
CCCC[C@@H]1C[C@@H](C(=O)NC([C@H](C)Cl)[C@H]2O[C@H](S)[C@H](O)[C@@H](O)[C@@H]2O)N(C)C1 (stereo not given in full),remaining parasite growth % (stronger effect = lower value),[1],39%
same,"activity, percent of control",[2],33.1%
same,"remaining proliferation (% of control), lower = more inhibition",[3],31.5%
same,"parasite growth, % of DMSO control",[6],29.2%
same,"parasite growth remaining, % of DMSO control (lower = more inhibition)",[7],38%
same,"parasite growth, % of control (lower = inhibition)",[8],28%
same,"growth, % of control",[9],52.4%
O=C(O)[C@H]1/C(=C/CO)O[C@@H]2CC(=O)N21,max response,[4],8.98% (inactive)
